Reference: PubChem BioAssay (NCATS)
Records with an inconclusive call do not appear. The source made the active and inactive calls. The call rests on the fitted dose curve; in most records, active means well fitted inhibition curve with a large enough effect; inconclusive means small, poorly fitted or top-dose-only effect; inactive means flat fitted curve, though single readings scatter.

Test system: HACAT
Assay: qHTS assay to identify novel small-molecules to repurpose for Merkel cell carcinoma treatment (AID 1296009); further: nearly all actives have a fitted effect of over 60% in size
Conditions: MCC and control cell lines, CellTiter-Glo viability, 72 h; at 44.8 µM (top of the series) unless noted
How it was run: (§1)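 Cells exposed to NPC (8-point) and MIPE (11-point) compound dilutions for 72 hr at 37 degree celsius; viability read by CellTiter-Glo luminescence, normalized to no-cell and DMSO in-plate controls.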

SMILES	outcome
Nc1ccccc1	inactive
CC(C)N(CCC(C(N)=O)(c1ccccc1)c1ccccn1)C(C)C (stereo not given)	inactive
C=C(C)[C@H]1CN[C@H](C(=O)O)[C@H]1CC(=O)O	inactive
CN1C(=O)CCS(=O)(=O)C1c1ccc(Cl)cc1 (stereo not given)	inactive
CNC(C)(C)Cc1ccccc1	inactive
CC1(C)C(C=C(Cl)Cl)C1C(=O)OC(C#N)c1cccc(Oc2ccccc2)c1 (stereo not given)	inactive
O=C1c2ccccc2C(=O)c2ccccc21	inactive [at 17.4 µM]
O=C1c2ccccc2C(=O)C1C(=O)C(c1ccccc1)c1ccccc1	inactive
C[C@]12CC[C@@H]3c4ccc(OC(=O)N(CCCl)CCCl)cc4CC[C@H]3[C@@H]1CC[C@@H]2OP(=O)(O)O	inactive
O=C(O)CCCc1ccc(N(CCCl)CCCl)cc1	inactive
c1ccc(CN2CCNCC2)cc1	inactive [at 155 µM]
C[N+]1(CCF)[C@@H]2CC[C@H]1CC(OC(=O)C(O)(c1ccccc1)c1ccccc1)C2 (stereo not given in full)	inactive
CCN(CCO)CCn1c(Cc2ccccc2)nc2c1c(=O)n(C)c(=O)n2C	inactive
O=C1OC(c2ccc(O)c(S(=O)(=O)O)c2)(c2ccc(O)c(S(=O)(=O)O)c2)c2c(Br)c(Br)c(Br)c(Br)c21	inactive
CC(NC(C)(C)C)C(=O)c1cccc(Cl)c1 (stereo not given)	inactive
O=c1[nH]oc2c1CCNC2	inactive
O=P1(N(CCCl)CCCl)NCCCO1 (stereo not given)	inactive
COc1ccc2c3c1O[C@H]1[C@H](O)CC[C@H]4[C@@H](C2)N(C)CC[C@@]341	inactive [at 92 µM]
CN1CC[C@]23c4c5ccc(O)c4O[C@H]2[C@@H](O)CC[C@H]3[C@H]1C5	inactive [at 92 µM]
COc1cc(OC)c(OC)cc1C=O	inactive
Oc1ccc(Cl)cc1	inactive
CC(C)c1cccc(C(C)C)c1O	inactive
CNCC(=O)c1ccc(O)c(O)c1	inactive

Test system: HEK293T
Assay: as above
Conditions: MCC and control cell lines, CellTiter-Glo viability, 72 h; at 44.8 µM (top of the series) unless noted
How it was run: as §1

SMILES	outcome
Nc1ccccc1	inactive
CN1C(=O)CCS(=O)(=O)C1c1ccc(Cl)cc1 (stereo not given)	inactive
O=C1c2ccccc2C(=O)c2ccccc21	inactive [at 17.4 µM]
O=C1c2ccccc2C(=O)C1C(=O)C(c1ccccc1)c1ccccc1	inactive
COC(=O)[C@@H](N)CCCN/C(N)=N/[N+](=O)[O-]	inactive
CCC1(c2ccc(N)cc2)CCC(=O)NC1=O (stereo not given)	inactive
CC(C)(C)NCC(O)c1cc(Cl)c(N)c(C(F)(F)F)c1 (stereo not given)	inactive
O=C1OC(c2ccc(O)c(S(=O)(=O)O)c2)(c2ccc(O)c(S(=O)(=O)O)c2)c2c(Br)c(Br)c(Br)c(Br)c21	inactive
CC(NC(C)(C)C)C(=O)c1cccc(Cl)c1 (stereo not given)	inactive
COc1cc(OC)c(OC)cc1C=O	inactive [at 92 µM]
Oc1ccc(Cl)cc1	inactive
CC(C)c1cccc(C(C)C)c1O	inactive
